Measurements published in PubChem BioAssay AID1159580 (chemical genetic matrix, 2015).
“And” between values parts separate entries of the source, which are not always exact repeats. Equal entries are not always repeated. About 2,000 (36%) of roughly 5,500 compounds were called active. Inconclusive results (about 18%) are left out. Rule as the data show it: active = normalized growth mostly below about 0.91 (no sharp cut-off); inconclusive = no clear call, values can overlap the other calls; inactive = mostly above about 0.92. The list shows a part of the results.

Test: chemical genetic growth profiling, strain panel (AID 1159580);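 also: tested at 20 µM; growth read once vehicle control cultures reached saturation at 30 °C; 1 = growth at the plate median or of vehicle wells; lower values mean less growth of the strain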
Conditions: growth OD

Measured: normalized growth

CN(C)CCC(c1ccccc1)c1ccccn1 (centres undefined)
inactive: S. cerevisiae deletion strains, locus YJR066W, strain TOR1, stronger effect = lower value 0.93 | S. cerevisiae deletion strains, locus YJR075W, strain HOC1, stronger effect = lower value 1.01 and 0.951 | S. cerevisiae deletion strains, locus YKL009W, strain mrt4, stronger effect = lower value 1.03 | S. cerevisiae deletion strains, locus YKL068W, stronger effect = lower value 1 | S. cerevisiae deletion strains, locus YKL085W, strain MDH1 (second series), stronger effect = lower value 1.01 | S. cerevisiae deletion strains, locus YKL085W, strain MDH1, stronger effect = lower value 1.01 | S. cerevisiae deletion strains, locus YKL160W, strain elf1, stronger effect = lower value 1.01 | S. cerevisiae deletion strains, locus YKL190W, strain CNB1, stronger effect = lower value 1.01 | S. cerevisiae deletion strains, locus YKR001C, strain vps1, stronger effect = lower value 1 | S. cerevisiae deletion strains, locus YKR026C, strain gcn3, stronger effect = lower value 1.03 | S. cerevisiae deletion strains, locus YKR091W, strain srl3, stronger effect = lower value 1 | S. cerevisiae deletion strains, locus YLL001W, strain dnm1, stronger effect = lower value 1.02 | S. cerevisiae deletion strains, locus YLL026W, stronger effect = lower value 1.02 | S. cerevisiae deletion strains, locus YLL041C, strain sdh2, stronger effect = lower value 1.02 | S. cerevisiae deletion strains, locus YLR027C, strain aat2, stronger effect = lower value 1.01 | S. cerevisiae deletion strains, locus YLR039C, strain RIC1, stronger effect = lower value 1.05 | S. cerevisiae deletion strains, locus YLR058C, strain SHM2, stronger effect = lower value 1 | S. cerevisiae deletion strains, locus YLR102C, strain apc9, stronger effect = lower value 1 | S. cerevisiae deletion strains, locus YLR113W, strain HOG1, stronger effect = lower value 0.981 | S. cerevisiae deletion strains, locus YLR221C, strain rsa3, stronger effect = lower value 1.01 | S. cerevisiae deletion strains, locus YLR258W, strain gsy2, stronger effect = lower value 1.01 | S. cerevisiae deletion strains, locus YLR262C, strain YPT6 (second series), stronger effect = lower value 1.03 | S. cerevisiae deletion strains, locus YLR262C, strain YPT6, stronger effect = lower value 1.01 | S. cerevisiae deletion strains, locus YLR268W, strain sec22, stronger effect = lower value 1.04 | S. cerevisiae deletion strains, locus YLR320W, strain mms22, stronger effect = lower value 1.01 | S. cerevisiae deletion strains, locus YLR330W, strain CHS5, stronger effect = lower value 1.01 | S. cerevisiae deletion strains, locus YLR342W, strain FKS1 (second series), stronger effect = lower value 1.03 | S. cerevisiae deletion strains, locus YLR342W, strain FKS1, stronger effect = lower value 1.01 | S. cerevisiae deletion strains, locus YLR357W, strain rsc2, stronger effect = lower value 1.02 | S. cerevisiae deletion strains, locus YLR370C, strain arc18, stronger effect = lower value 1.02 | S. cerevisiae deletion strains, locus YLR371W, strain rom2, stronger effect = lower value 1.01 | S. cerevisiae deletion strains, locus YLR384C, strain iki3, stronger effect = lower value 1.01 | S. cerevisiae deletion strains, locus YLR418C, strain cdc73, stronger effect = lower value 0.995 | S. cerevisiae deletion strains, locus YML016C, strain PPZ1, stronger effect = lower value 1 | S. cerevisiae deletion strains, locus YML032C, strain rad52, stronger effect = lower value 1.01 | S. cerevisiae deletion strains, locus YML120C, strain ndi1, stronger effect = lower value 1.01 | S. cerevisiae deletion strains, locus YML124C, strain tub3, stronger effect = lower value 1 | S. cerevisiae deletion strains, locus YMR058W, strain fet3, stronger effect = lower value 1.02 | S. cerevisiae deletion strains, locus YMR078C, strain ctf18, stronger effect = lower value 1.01 | S. cerevisiae deletion strains, locus YMR125W, strain sto1, stronger effect = lower value 1.01 | S. cerevisiae deletion strains, locus YMR129W, stronger effect = lower value 1.01 | S. cerevisiae deletion strains, locus YMR205C, strain PFK2, stronger effect = lower value 1.01 | S. cerevisiae deletion strains, locus YMR223W, strain ubp8, stronger effect = lower value 0.983 | S. cerevisiae deletion strains, locus YMR231W, strain pep5, stronger effect = lower value 1.02 | S. cerevisiae deletion strains, locus YMR263W, strain SAP30, stronger effect = lower value 1 and 0.998 | S. cerevisiae deletion strains, locus YMR307W, strain GAS1, stronger effect = lower value 1.03 and 0.977 | S. cerevisiae deletion strains, locus YNL067W, strain RPL9B, stronger effect = lower value 0.996 | S. cerevisiae deletion strains, locus YNL071W, strain lat1, stronger effect = lower value 1.01 | S. cerevisiae deletion strains, locus YNL128W, strain TEP1, stronger effect = lower value 1.02 | S. cerevisiae deletion strains, locus YNL175C, strain NOP13, stronger effect = lower value 1.01 | S. cerevisiae deletion strains, locus YNL183C, strain NPR1, stronger effect = lower value 0.939 | S. cerevisiae deletion strains, locus YNL197C, strain WHI3, stronger effect = lower value 1.01 | S. cerevisiae deletion strains, locus YNL209W, strain ssb2, stronger effect = lower value 1.02 | S. cerevisiae deletion strains, locus YNL224C, strain SQS1, stronger effect = lower value 1 | S. cerevisiae deletion strains, locus YNL233W, strain BNI4, stronger effect = lower value 1 | S. cerevisiae deletion strains, locus YNL248C, strain rpa49, stronger effect = lower value 1 | S. cerevisiae deletion strains, locus YNL250W, strain rad50, stronger effect = lower value 0.997 | S. cerevisiae deletion strains, locus YNL271C, strain bni1, stronger effect = lower value 0.993 | S. cerevisiae deletion strains, locus YNL298W, strain CLA4, stronger effect = lower value 1.01 | S. cerevisiae deletion strains, locus YNL307C, strain MCK1, stronger effect = lower value 1.01 | S. cerevisiae deletion strains, locus YNL322C, strain KRE1 (second series), stronger effect = lower value 1.01 | S. cerevisiae deletion strains, locus YNR049C, strain mso1, stronger effect = lower value 1.02 | S. cerevisiae deletion strains, locus YNR052C, strain pop2, stronger effect = lower value 1.01 | S. cerevisiae deletion strains, locus YOL006C, strain TOP1, stronger effect = lower value 0.993 | S. cerevisiae deletion strains, locus YOL012C, strain htz1 2.13 | S. cerevisiae deletion strains, locus YOL147C, strain pex11, stronger effect = lower value 1 | S. cerevisiae deletion strains, locus YOR001W, strain rrp6, stronger effect = lower value 0.988 | S. cerevisiae deletion strains, locus YOR061W, strain CKA2, stronger effect = lower value 1 | S. cerevisiae deletion strains, locus YOR069W, strain VPS5, stronger effect = lower value 1.01 | S. cerevisiae deletion strains, locus YOR070C, strain gyp1, stronger effect = lower value 1.01 | S. cerevisiae deletion strains, locus YOR080W, strain dia2, stronger effect = lower value 1.01 | S. cerevisiae deletion strains, locus YOR083W, strain WHI5 (second series), stronger effect = lower value 1.03 | S. cerevisiae deletion strains, locus YOR083W, strain WHI5, stronger effect = lower value 1.01 | S. cerevisiae deletion strains, locus YOR106W, strain vam3, stronger effect = lower value 1 | S. cerevisiae deletion strains, locus YOR136W, strain idh2, stronger effect = lower value 0.99 | S. cerevisiae deletion strains, locus YOR144C, strain elg1, stronger effect = lower value 0.995 | S. cerevisiae deletion strains, locus YOR184W, strain ser1, stronger effect = lower value 1.01 | S. cerevisiae deletion strains, locus YOR231W, strain MKK1, stronger effect = lower value 0.981 | S. cerevisiae deletion strains, locus YOR265W, strain rbl2, stronger effect = lower value 1 | S. cerevisiae deletion strains, locus YOR270C, strain vph1, stronger effect = lower value 0.997 | S. cerevisiae deletion strains, locus YOR290C, strain snf2, stronger effect = lower value 1.04 | S. cerevisiae deletion strains, locus YOR316C, strain cot1, stronger effect = lower value 1 | S. cerevisiae deletion strains, locus YPL051W, strain arl3, stronger effect = lower value 1.01 | S. cerevisiae deletion strains, locus YPL055C, strain LGE1, stronger effect = lower value 0.985 | S. cerevisiae deletion strains, locus YPL078C, strain atp4, stronger effect = lower value 1.01 | S. cerevisiae deletion strains, locus YPL106C, strain sse1, stronger effect = lower value 1 | S. cerevisiae deletion strains, locus YPL240C, strain hsp82, stronger effect = lower value 0.989 | S. cerevisiae deletion strains, locus YPL256C, strain CLN2, stronger effect = lower value 0.928 | S. cerevisiae deletion strains, locus YPR119W, strain clb2, stronger effect = lower value 1 | S. cerevisiae deletion strains, locus YPR141C, strain kar3, stronger effect = lower value 0.994 | S. cerevisiae deletion strains, locus YPR163C, strain tif3, stronger effect = lower value 1.01 | S. cerevisiae deletion strains, locus YPR167C, strain met16, stronger effect = lower value 0.999 | S. cerevisiae deletion strains, strain wtn01, stronger effect = lower value 1 | S. cerevisiae strains, strain wild type, stronger effect = lower value 1.01
